# The panel holds about 83,000 compounds, 20% with a hit somewhere; the sample as a whole holds those more often.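 Values shown are percent growth following 48 h exposure of cells in 96-well plates to a single concentration of compound; below 10 was considered active.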 Values without a mark were called inactive. The source made the active and inactive calls.
# What was measured:
# Assay in all cases: NCI-60 one-dose screen, 48 h (100 = growth as untreated, 0 = no growth, -100 = all killed)
# Conditions in all cases: 10 µM unless noted
# DU-145 prostate = test system: DU-145 prostate
# K-562 leukemia = test system: K-562 leukemia
# MALME-3M melanoma = test system: MALME-3M melanoma
# MDA-MB-231 breast = test system: MDA-MB-231 breast
# RXF 393 renal = test system: RXF 393 renal
# SF-268 CNS = test system: SF-268 CNS
# SF-295 CNS = test system: SF-295 CNS
# SF-539 CNS = test system: SF-539 CNS
# UACC-257 melanoma = test system: UACC-257 melanoma
# M14 melanoma = test system: M14 melanoma
# HCT-15 colon = test system: HCT-15 colon
# HT29 colon = test system: HT29 colon
# SNB-19 CNS = test system: SNB-19 CNS
# U251 CNS = test system: U251 CNS
# PC-3 prostate = test system: PC-3 prostate
# SK-MEL-5 melanoma = test system: SK-MEL-5 melanoma
# UACC-62 melanoma = test system: UACC-62 melanoma
# LOX IMVI melanoma = test system: LOX IMVI melanoma
# SK-MEL-28 melanoma = test system: SK-MEL-28 melanoma
SMILES,growth (DU-145 prostate) [%],growth (K-562 leukemia),growth (MALME-3M melanoma),growth (MDA-MB-231 breast),growth (RXF 393 renal),growth (SF-268 CNS),growth (SF-295 CNS) [%],growth (SF-539 CNS),growth (UACC-257 melanoma),growth (M14 melanoma),growth (HCT-15 colon),growth (HT29 colon),growth (SNB-19 CNS),growth (U251 CNS),growth (PC-3 prostate) [%],growth (SK-MEL-5 melanoma),growth (UACC-62 melanoma),growth (LOX IMVI melanoma),growth (SK-MEL-28 melanoma)
CCN(CC)CCCC(C)Nc1ccnc2c(OC)cccc12 (stereo not given),120,121%,142%,107%,135%,124%,109,116%,113%,108%,120%,107%,113%,102%,104,111%,114%,107%,119%
CN1CCN(Cc2ccc(NC(=O)c3cncc(C#Cc4cncc5nccnc45)c3)cc2C(F)(F)F)CC1,47.7,10.4%,-17.7% (active),26.9%,28.1%,58.9%,70.7,26.9%,35.5%,9.82% (active),40.6%,22.7%,92.1%,76.3%,67.6,41.9%,16.6%,-7.67% (active),13.3%
CCCCCCCCCCCCCCCCCCNC(=O)[C@H]1CSC(c2ccc(F)c(OC)c2)N1 (stereo not given in full),26.5,-56.3% (active),-91.2% (active),-83.4% (active),-93.6% (active),-69.9% (active),30.8,-61.9% (active),-61.7% (active),-90.8% (active),6.47% (active),-84.5% (active),-40.2% (active),-96.6% (active),34.1,-94.8% (active),-97.2% (active),14.1%,-93.3% (active)
O=C(Nc1ccc(Oc2ccc(F)cc2)c(Cl)c1)c1cccnc1,87,50.9%,103%,93.7%,90.2%,95%,86,94.4%,91.4%,97.3%,84.3%,88.5%,93.2%,89%,90.7,79.5%,81.3%,91.2%,103%
C=C1CC2(OC1=O)C(=O)Nc1ccccc12 (stereo not given),43,21.8%,12.4%,65.6%,-13.3% (active),98%,96,47.3%,71.9%,59.1%,23%,42.7%,88.3%,91.2%,,81.2%,72.9%,35.3%,63.8%
O=C(CN1CCN(c2cc3c(cc2F)c(=O)c(C(=O)O)cn3C2CC2)CC1)Nc1cc(=O)[nH]c(=O)[nH]1,112,103%,95.3%,102%,94.4%,100%,86.8,96.6%,103%,89.2%,96.1%,102%,97.4%,106%,99,98.9%,96%,101%,101%
CC(C)C1=C[C@@]23CC[C@@H]4[C@](C)(CCC[C@@]4(C)C(=O)OCC#CCN4CCCC4)[C@H]2C[C@@H]1[C@H]1C(=O)OC(=O)[C@H]13,89.2,68.5%,89.6%,98.3%,110%,93.1%,97.3,92.1%,96.5%,96.6%,90.6%,90.7%,97.4%,100%,77.8,91.3%,,89.1%,101%
COc1cccc(-c2nc3sccn3c2-c2ccnc(NCCCNS(=O)(=O)c3ccc(Cl)cc3)c2)c1,51.3,29.4%,74.1%,59.5%,65.3%,44.2%,42.7,66.7%,59.4%,41.1%,37.8%,42.6%,69.4%,63.5%,26.2,1.31% (active),6.77% (active),39.2%,69.6%
